# Results taken from PubChem BioAssay (EPA / NIEHS).
# Values joined by “and” are separate entries in the source; they are usually repeats but may differ in a detail not shown here. Equal entries are not always repeated. Inconclusive results are not listed. Active and inactive are the calls of the source. Rule for the calls: active = hit-call score of the fitted dose curve at least 0.9, where 1 is the maximum; inconclusive = response in the unintended direction; inactive = score below 0.9.
# Columns and labels:
# [1] = target: Serine/threonine-protein phosphatase PP1-alpha catalytic subunit (Homo sapiens) (UniProt P62136); experiment: NVS_ENZ_hPPP1CA: NovaScreen (NVS) Enzymatic Assay for human Protein Phosphatase 1 Aatalytic subunit Alpha (PPP1CA) (AID 2283200)
# How it was run: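 Chemicals were first screened in duplicate at 25 uM, and those passing threshold (e.g. 30% inhibition) were run as concentration series to 50 uM. Cell-free recombinant protein, 1.33 h read, fluorescent substrate/product mobility-shift detection, normalised to DMSO.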
# [2] = target: human Protein Phosphatase, Mg2+/Mn2+ Dependent 1A (PPM1A), PPM1A (gene 5494) (UniProt P35813); experiment: NVS_ENZ_hPPM1A: NovaScreen (NVS) Enzymatic Assay for human Protein Phosphatase, Mg2+/Mn2+ Dependent 1A (PPM1A) (AID 2283198)
# How it was run: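 Primary screen in duplicate at 25 uM, with actives then titrated to a maximum of 50 uM. Recombinant PPM1A dephosphorylation of fluorescent substrate measured at 1 h, with substrate and product separated by mobility shift; inhibition fitted against DMSO.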
# [3] = target: human Phosphoinositide 3-kinase alpha (PI3Ka), PIK3CA (gene 5290) (UniProt P42336); experiment: NVS_ENZ_hPI3Ka: NovaScreen (NVS) Enzymatic Assay for human Phosphoinositide 3-kinase alpha (PI3Ka) (AID 2283196)
# Experimental: NVS_ENZ_hPI3Ka is a biochemical, single-readout assay that uses extracted gene-proteins in a cell-free assay. Measurements were taken 1 hour after chemical dosing in a 384-well plate.NVS_ENZ_hPI3Ka is one of one assay component(s) measured or calculated from the NVS_ENZ_hPI3Ka assay. It is designed to make measurements of enzyme activity, a form of enzyme reporter, as detected with fluorescence intensity signals by Fluorescence and electrophoretic mobility shift technology.Data from the assay component NVS_ENZ_hPI3Ka was analyzed into 1 assay endpoint. This assay endpoint, NVS_ENZ_hPI3Ka, was analyzed in the positive analysis fitting direction relative to DMSO as the negative control and baseline of activity. Using a type of enzyme reporter, loss-of-signal activity can be used to understand changes in the enzymatic activity as they relate to the gene PIK3CA. Furthermore, this assay endpoint can be referred to as a primary readout, because this assay has produced multiple assay endpoints where this one serves a enzymatic activity function. To generalize the intended target to other relatable targets, this assay endpoint is annotated to the kinase intended target family, where the subfamily is phosphoinositol kinase.
# Binding assays used specific radioligands (tritiated, iodinated) with non-radioactive competitive displacement ligands in agonist or antagonist protocols (as indicated) and various reference compounds and inhibitors to titrate specific binding to receptors and transporters. Most enzyme assays (CYPs, kinases, phosphatases, proteases, HDACs) used recombinant protein and specific substrates (fluorescence mostly, some colorimetric and radioactive) and inhibitors, followed by a biochemical separation of substrate and product. All assays for the biochemical HTS were initially run in duplicate at a single concentration (10 uM for CYP450 assays and 25 uM for all others). Assay-chemical combinations meeting a pre-defined threshold (e.g., 30% inhibition and other criteria defined below) were then run in singleton concentration-response format with maximum concentration of 20 uM for CYPs and 50 uM for all others. Each assay was run with positive and negative controls, and concurrent controls on every plate. The follow-up (secondary) screen tested active chemical-pairs in concentration series, as well as a few additional assays not tested in the primary screen, some selected negative inactives, and several cases re-run in the concentration series for confirmatory purposes.
# [4] = target: Tyrosine-protein phosphatase non-receptor type 11 (Homo sapiens) (UniProt Q06124); experiment: NVS_ENZ_hPTPN11: NovaScreen (NVS) Enzymatic Assay for human Protein Tyrosine Phosphatase Non-receptor Type 11 (PTPN11) (AID 2283202)
# How it was run: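 Compounds first tested in duplicate at 25 uM; those reaching ~30% inhibition rerun in singleton concentration-response, top 50 uM. Phosphatase activity measured after 0.5 h by fluorescence with mobility-shift separation, relative to DMSO.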
# [5] = target: Tyrosine-protein phosphatase non-receptor type 12 (Homo sapiens) (UniProt Q05209); experiment: NVS_ENZ_hPTPN12: NovaScreen (NVS) Enzymatic Assay for human Protein Tyrosine Phosphatase Non-receptor Type 12 (PTPN12) (AID 2283204)
# How it was run: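 Single-concentration duplicates (25 uM) preceded singleton concentration-response up to 50 uM for chemicals passing threshold. Cell-free recombinant PTPN12 activity was read 1.33 h after dosing via fluorescence after mobility-shift separation; loss of signal versus DMSO.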
# [6] = target: Tyrosine-protein phosphatase non-receptor type 14 (Homo sapiens) (UniProt Q15678); experiment: NVS_ENZ_hPTPN14: NovaScreen (NVS) Enzymatic Assay for human Protein Tyrosine Phosphatase Non-receptor Type 14 (PTPN14) (AID 2283206)
# How it was run: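 Fluorescent substrate turnover by recombinant human PTPN14 was measured 0.5 h after compound addition, with substrate and product separated by mobility shift. Single-point screening at 25 uM, then concentration-response up to 50 uM for chemicals meeting threshold (e.g., 30% inhibition).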
# [7] = target: human Phosphodiesterase 10 (PDE10), PDE10A (gene 10846) (UniProt Q9Y233); experiment: NVS_ENZ_hPDE10: NovaScreen (NVS) Enzymatic Assay for human Phosphodiesterase 10 (PDE10) (AID 2283195)
# How it was run: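 Biochemical single-readout PDE10A assay, cell-free, extracted protein. Compounds first screened at 25 uM in duplicate, hits then titrated to 50 uM max. Activity measured after 1 h; loss-of-signal fitted against DMSO negative control.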
# [8] = target: human Protein Tyrosine Phosphatase Non-receptor Type 1 (PTPN1), PTPN1 (gene 5770) (UniProt P18031); experiment: NVS_ENZ_hPTPN1: NovaScreen (NVS) Enzymatic Assay for human Protein Tyrosine Phosphatase Non-receptor Type 1 (PTPN1) (AID 2283201)
# How it was run: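 Chemicals were first tested in duplicate at 25 uM, and those passing threshold went on to singleton concentration series topping at 50 uM. Recombinant enzyme, specific substrate, product separated by mobility shift, fluorescence read at 1.33 h; activity loss relative to DMSO.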
# [9] = target: human Protein Tyrosine Phosphatase Non-receptor Type 6 (PTPN6), PTPN6 (gene 5777) (UniProt P29350); experiment: NVS_ENZ_hPTPN6: NovaScreen (NVS) Enzymatic Assay for human Protein Tyrosine Phosphatase Non-receptor Type 6 (PTPN6) (AID 2283210)
# How it was run: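 Recombinant human PTPN6 from SF9 cells, enzyme activity followed by fluorescence after mobility-shift separation of substrate and product at 1.33 h. Chemicals first tested at a single 25 uM in duplicate, then confirmed across concentration series; loss of signal relative to DMSO.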
# [10] = target: Tyrosine-protein phosphatase non-receptor type 13 (Homo sapiens) (UniProt Q12923); experiment: NVS_ENZ_hPTPN13: NovaScreen (NVS) Enzymatic Assay for human Protein Tyrosine Phosphatase Non-receptor Type 13 (PTPN13) (AID 2283205)
# How it was run: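 Screened first at a single 25 uM in duplicate; compounds passing the threshold (e.g. 30% inhibition) were rerun in concentration series, top 50 uM. Recombinant enzyme, fluorescent substrate, mobility-shift separation, 0.5 h read. Data fitted as inhibition relative to DMSO.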
# Serine/threonine-protein phosphatase PP1-alpha catalytic subunit (Homo sapiens), sequence (P62136 whole entry, looked up): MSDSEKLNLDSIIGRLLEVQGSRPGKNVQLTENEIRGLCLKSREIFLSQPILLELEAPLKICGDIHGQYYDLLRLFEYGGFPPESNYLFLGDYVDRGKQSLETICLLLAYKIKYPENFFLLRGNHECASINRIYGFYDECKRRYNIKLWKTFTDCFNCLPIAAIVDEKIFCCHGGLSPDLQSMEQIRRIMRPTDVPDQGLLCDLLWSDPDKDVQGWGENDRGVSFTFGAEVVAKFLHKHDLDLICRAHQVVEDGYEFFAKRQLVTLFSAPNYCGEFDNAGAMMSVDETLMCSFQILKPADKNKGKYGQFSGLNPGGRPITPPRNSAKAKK
# human Protein Tyrosine Phosphatase Non-receptor Type 1 (PTPN1), PTPN1 (gene 5770), sequence (P18031 whole entry, looked up): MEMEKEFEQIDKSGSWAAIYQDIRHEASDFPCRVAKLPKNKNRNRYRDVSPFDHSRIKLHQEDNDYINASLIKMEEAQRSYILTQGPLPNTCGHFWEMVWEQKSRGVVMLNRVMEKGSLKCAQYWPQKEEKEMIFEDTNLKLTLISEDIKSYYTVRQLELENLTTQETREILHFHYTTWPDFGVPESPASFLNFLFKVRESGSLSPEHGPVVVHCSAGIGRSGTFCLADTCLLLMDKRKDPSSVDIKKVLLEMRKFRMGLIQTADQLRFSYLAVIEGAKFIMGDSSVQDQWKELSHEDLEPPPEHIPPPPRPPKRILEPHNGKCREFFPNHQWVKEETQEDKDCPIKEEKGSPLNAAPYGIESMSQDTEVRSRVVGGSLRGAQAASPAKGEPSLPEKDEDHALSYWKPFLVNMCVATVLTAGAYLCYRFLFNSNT
# human Phosphoinositide 3-kinase alpha (PI3Ka), PIK3CA (gene 5290), sequence (P42336 whole entry, looked up): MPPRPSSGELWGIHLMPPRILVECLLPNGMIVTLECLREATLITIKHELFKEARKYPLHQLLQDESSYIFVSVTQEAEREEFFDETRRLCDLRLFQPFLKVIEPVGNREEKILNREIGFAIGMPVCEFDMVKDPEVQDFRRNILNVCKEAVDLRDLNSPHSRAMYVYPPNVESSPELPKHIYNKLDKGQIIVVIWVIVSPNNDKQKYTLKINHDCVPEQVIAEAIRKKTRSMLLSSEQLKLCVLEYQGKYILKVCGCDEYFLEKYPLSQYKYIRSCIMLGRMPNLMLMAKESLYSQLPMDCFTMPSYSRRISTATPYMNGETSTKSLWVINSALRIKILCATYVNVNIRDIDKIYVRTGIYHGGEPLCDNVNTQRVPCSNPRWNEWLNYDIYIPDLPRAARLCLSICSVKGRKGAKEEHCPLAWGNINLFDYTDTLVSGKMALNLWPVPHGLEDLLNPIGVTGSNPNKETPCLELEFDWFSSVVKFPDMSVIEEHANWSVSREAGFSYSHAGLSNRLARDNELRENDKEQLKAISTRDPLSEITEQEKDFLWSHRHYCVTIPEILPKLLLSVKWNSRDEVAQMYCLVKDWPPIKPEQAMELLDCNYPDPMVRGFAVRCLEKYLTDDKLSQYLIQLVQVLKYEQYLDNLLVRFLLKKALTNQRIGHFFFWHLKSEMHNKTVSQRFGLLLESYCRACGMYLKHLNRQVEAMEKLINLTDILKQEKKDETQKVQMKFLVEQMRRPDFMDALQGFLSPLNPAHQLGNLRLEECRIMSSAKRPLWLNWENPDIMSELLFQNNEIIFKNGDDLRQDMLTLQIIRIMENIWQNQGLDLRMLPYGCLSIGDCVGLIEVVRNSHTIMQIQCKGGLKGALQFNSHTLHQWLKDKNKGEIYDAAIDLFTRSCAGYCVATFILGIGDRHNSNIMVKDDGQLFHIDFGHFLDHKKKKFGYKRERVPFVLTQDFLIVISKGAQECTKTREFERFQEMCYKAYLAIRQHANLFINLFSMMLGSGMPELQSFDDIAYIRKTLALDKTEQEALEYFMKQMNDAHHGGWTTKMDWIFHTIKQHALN
# Tyrosine-protein phosphatase non-receptor type 14 (Homo sapiens), sequence (Q15678 whole entry, looked up): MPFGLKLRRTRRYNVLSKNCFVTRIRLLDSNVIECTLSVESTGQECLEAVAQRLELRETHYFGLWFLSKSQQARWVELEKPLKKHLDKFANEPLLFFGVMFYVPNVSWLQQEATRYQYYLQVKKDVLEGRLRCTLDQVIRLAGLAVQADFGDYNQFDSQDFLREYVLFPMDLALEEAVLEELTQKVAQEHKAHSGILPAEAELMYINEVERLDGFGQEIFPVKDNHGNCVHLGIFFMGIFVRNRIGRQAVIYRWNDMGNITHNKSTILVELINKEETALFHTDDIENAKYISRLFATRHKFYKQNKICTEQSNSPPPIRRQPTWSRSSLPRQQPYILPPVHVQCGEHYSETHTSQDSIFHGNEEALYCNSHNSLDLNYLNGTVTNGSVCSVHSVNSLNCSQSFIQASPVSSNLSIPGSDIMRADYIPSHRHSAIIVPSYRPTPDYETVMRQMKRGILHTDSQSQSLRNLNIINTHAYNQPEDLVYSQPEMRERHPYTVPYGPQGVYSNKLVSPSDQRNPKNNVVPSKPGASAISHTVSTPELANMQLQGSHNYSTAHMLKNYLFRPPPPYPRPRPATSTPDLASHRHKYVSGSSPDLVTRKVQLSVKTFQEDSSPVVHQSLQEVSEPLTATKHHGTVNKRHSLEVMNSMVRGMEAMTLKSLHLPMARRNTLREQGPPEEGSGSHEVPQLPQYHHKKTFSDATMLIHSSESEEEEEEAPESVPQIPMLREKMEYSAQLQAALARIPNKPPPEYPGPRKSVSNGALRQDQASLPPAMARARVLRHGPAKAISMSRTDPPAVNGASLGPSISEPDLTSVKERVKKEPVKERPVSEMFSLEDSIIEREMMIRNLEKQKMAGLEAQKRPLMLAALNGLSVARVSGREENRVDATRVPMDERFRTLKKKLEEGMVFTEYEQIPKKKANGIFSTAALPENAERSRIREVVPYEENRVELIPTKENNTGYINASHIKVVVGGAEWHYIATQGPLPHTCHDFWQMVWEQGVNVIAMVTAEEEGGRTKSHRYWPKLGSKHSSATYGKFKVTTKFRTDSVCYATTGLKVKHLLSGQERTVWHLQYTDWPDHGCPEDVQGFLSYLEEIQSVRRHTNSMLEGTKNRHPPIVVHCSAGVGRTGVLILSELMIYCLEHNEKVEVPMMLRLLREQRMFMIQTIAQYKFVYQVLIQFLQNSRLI
# Tyrosine-protein phosphatase non-receptor type 11 (Homo sapiens), sequence (Q06124 whole entry, looked up): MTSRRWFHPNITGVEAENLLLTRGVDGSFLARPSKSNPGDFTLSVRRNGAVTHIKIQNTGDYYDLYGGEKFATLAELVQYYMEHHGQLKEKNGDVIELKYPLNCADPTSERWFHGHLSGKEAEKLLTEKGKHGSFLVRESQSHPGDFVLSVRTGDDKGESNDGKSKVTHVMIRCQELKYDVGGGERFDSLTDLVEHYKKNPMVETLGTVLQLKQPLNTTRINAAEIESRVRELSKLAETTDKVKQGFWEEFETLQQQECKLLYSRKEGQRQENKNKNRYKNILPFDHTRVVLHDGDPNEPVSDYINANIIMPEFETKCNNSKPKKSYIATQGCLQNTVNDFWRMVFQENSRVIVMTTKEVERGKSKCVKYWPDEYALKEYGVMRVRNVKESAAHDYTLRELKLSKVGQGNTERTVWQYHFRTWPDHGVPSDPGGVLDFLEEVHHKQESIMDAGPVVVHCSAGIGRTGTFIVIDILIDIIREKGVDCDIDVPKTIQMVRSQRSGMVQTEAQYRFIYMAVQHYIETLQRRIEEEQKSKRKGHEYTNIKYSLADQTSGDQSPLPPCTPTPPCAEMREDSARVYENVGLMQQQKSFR
# human Protein Phosphatase, Mg2+/Mn2+ Dependent 1A (PPM1A), PPM1A (gene 5494), sequence (P35813 whole entry, looked up): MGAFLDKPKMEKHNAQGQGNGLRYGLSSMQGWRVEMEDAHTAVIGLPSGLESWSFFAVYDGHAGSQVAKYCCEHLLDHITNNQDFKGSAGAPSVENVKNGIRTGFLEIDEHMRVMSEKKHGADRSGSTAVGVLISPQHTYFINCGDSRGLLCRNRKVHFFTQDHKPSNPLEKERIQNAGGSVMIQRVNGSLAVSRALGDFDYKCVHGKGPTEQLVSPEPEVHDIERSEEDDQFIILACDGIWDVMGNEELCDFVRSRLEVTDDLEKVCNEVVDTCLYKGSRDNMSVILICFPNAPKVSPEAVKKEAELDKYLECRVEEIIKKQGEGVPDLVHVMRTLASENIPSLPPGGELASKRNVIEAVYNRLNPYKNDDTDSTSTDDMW
# human Phosphodiesterase 10 (PDE10), PDE10A (gene 10846), sequence (Q9Y233 whole entry, looked up): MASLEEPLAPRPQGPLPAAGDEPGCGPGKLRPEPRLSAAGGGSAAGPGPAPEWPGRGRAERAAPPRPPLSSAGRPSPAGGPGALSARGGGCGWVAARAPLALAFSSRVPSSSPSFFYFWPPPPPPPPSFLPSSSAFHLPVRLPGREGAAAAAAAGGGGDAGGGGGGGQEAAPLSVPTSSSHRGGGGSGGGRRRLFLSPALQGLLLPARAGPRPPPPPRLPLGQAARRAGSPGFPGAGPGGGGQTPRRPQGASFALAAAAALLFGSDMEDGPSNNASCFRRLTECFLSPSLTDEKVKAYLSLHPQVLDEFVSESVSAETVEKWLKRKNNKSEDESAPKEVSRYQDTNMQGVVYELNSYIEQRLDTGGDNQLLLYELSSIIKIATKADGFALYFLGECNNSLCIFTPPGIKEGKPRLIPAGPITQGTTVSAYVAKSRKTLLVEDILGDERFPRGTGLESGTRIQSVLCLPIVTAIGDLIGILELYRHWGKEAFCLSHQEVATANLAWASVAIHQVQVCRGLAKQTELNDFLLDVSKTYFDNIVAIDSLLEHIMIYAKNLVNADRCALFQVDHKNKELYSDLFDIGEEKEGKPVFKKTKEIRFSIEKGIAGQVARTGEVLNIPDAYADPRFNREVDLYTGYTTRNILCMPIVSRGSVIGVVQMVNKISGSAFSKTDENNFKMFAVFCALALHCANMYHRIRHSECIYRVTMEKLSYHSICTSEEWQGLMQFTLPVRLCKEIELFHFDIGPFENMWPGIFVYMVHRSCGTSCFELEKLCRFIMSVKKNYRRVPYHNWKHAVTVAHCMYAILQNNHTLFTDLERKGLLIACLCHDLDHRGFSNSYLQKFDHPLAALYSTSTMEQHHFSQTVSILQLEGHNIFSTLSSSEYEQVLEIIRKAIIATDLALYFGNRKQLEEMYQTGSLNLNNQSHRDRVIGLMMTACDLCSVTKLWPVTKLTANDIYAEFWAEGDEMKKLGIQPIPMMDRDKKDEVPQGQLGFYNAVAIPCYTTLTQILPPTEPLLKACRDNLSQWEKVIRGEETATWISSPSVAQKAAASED
smiles,measurement,setting,value
Cc1c2ccccc2c(C)c2c1ccc1ccccc12,outcome,[1],inactive
CC(C)(O)c1ccc(CNC(=O)c2cccnc2Oc2ccc3nonc3c2)cc1,outcome,[2],inactive
CC/C(=C(/CC)c1ccc(O)cc1)c1ccc(O)cc1,AC50,[3],40 µM (active) and 17.3 µM (active) and 27.8 µM (active)
same,outcome,[4],inactive
same,outcome,[5],inactive
same,outcome,[6],inactive
COc1cc(C(=O)NC2CCN(C)CC2)ccc1Nc1ncc2c(n1)N(C1CCCC1)CC(F)(F)C(=O)N2C,AC50,[7],3.76 µM (active)
same,outcome,[6],inactive
CCOC(=O)O[C@H](C)OC(=O)c1ccc2c(c1)cc(C(=O)NC1CCN(C(C)C)CC1)n2Cc1cc(-c2ccc(Cl)s2)on1,AC50,[1],18.6 µM (active)
c1ccc(C[n+]2cccc3ccccc32)cc1,outcome,[8],inactive
same,outcome,[9],inactive
CC(C)(C)c1csc(-c2cc3cc(OCc4ccccc4CC(=O)O)ccc3o2)n1,outcome,[8],inactive
same,outcome,[4],inactive
CC[C@H](NC(=O)c1cc(F)ccc1NS(=O)(=O)c1cccc2cccnc12)c1ccccc1,outcome,[1],inactive
CCCCCCCCOC(=O)c1cc(O)c(O)c(O)c1,outcome,[3],inactive
O=C1c2ccccc2C(=O)N1CCc1noc(-c2ccc(CN3CCCCCC3)s2)n1,outcome,[4],inactive
CCCCCCCCN(C)CCCCCCCC,outcome,[3],inactive
same,outcome,[2],inactive
c1ccc2ccccc2c1,outcome,[1],inactive
same,outcome,[4],inactive
CCCCOC(=O)CC(CC(=O)OCCCC)(OC(C)=O)C(=O)OCCCC,outcome,[10],inactive
O=C1CCC(C2CCCCC2)CC1,outcome,[4],inactive
O=C(O)Cc1cc(I)c(Oc2ccc(O)c(I)c2)c(I)c1,AC50,[7],3.32 µM (active)
CC[C@@H]1C[C@H](N(Cc2cc(C(F)(F)F)cc(C(F)(F)F)c2)C(C)=O)c2cc(C(F)(F)F)ccc2N1C(=O)OC(C)C,outcome,[8],inactive
CCCCCCCCCC(=O)O,outcome,[2],inactive
CCN(CC)C(=O)c1cc(S(=O)(=O)Cc2ccccc2)c(N2CCC(c3ccccc3)CC2)cc1N(CC)CCN(C)C,AC50,[7],16 µM (active)
same,outcome,[10],inactive
CCN(Cc1cccc(S(=O)(=O)O)c1)c1ccc(C(=C2C=CC(=[N+](CC)Cc3cccc(S(=O)(=O)O)c3)C=C2)c2ccccc2S(=O)(=O)[O-])cc1,AC50,[1],5.82 µM (active)
same,AC50,[6],11.9 µM (active)
O=C1O[C@H]([C@@H](O)CO)C(O)=C1O,outcome,[3],inactive
CN1C(=O)N(c2ccccc2Br)Cc2cnc(Nc3ccc4c(c3)OCC(CO)O4)nc21 (centres undefined),AC50,[7],1.09 µM (active)
same,outcome,[8],inactive
same,outcome,[6],inactive
Oc1ccc2ccccc2c1,outcome,[6],inactive
